Measured values as given in PubChem BioAssay (NCATS).
Results filed as inconclusive are left out. A call without a number means that no potency is given here. Active and inactive are the calls of the source. Calls come from the whole dose curve.

Tests used:
[1] = Cytotoxicity counterscreen for inhibitors of SARS-CoV-2 cell entry (AID 1645845); conditions: outcome: dose series up to 57.1 µM unless noted; note: nearly all actives have a fitted effect of over 50% in size
How it was run: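 Counterscreen run in the same HEK293-ACE2 line as the pseudotyped-particle entry assay, without particles. Viability after 48 h at 37 C was read as ATP luminescence, scaled between cell-containing and cell-free wells.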

[2] = Primary qHTS to identify inhibitors of SARS-CoV-2 cell entry (AID 1645846); conditions: SARS-CoV-2 pseudovirus cell entry assay, luminescence; activity change, negative = inhibition: at 57.1 µM (top of the series) unless noted; note: nearly all actives have a fitted effect of over 45% in size
How it was run: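 Data are normalized to wells receiving SARS-CoV-2-S pseudoparticles and those given bald particles. Entry signal was luciferase luminescence in stable hACE2 Expi293F cells, 48 hr post-infection, after 1 hr compound pretreatment.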
Potency is the fitted concentration of half-maximal effect.

SMILES | Potency [1] | Potency [2] | activity change, negative = inhibition [2] [%]
NS(=O)(=O)Oc1ccc2c3c(c(=O)oc2c1)CCCCC3 | inactive | inactive | –
FC(F)(F)c1ccc(CNc2ccc(Cc3c[nH]c4ncc(Cl)cc34)cn2)cn1 | inactive | – | -1.72
O=C(NC[C@H](O)CN1CCc2ccccc2C1)c1ccnc(NC2CCC2)c1 | inactive | – | 4.47
CCOc1cc(C(=O)N2CCC(N3CCN(C)CC3)CC2)ccc1Nc1ncc2c(n1)N(C1CCCC1)c1ccccc1C(=O)N2C | inactive | 25.1 µM (active) | –
CN(C)C1CCN(C(=O)c2ccc(NC(=O)Nc3ccc(-c4nc(N5CCOCC5)nc(N5CCOCC5)n4)cc3)cc2)CC1 | 1.12 µM (active) | 1.58 µM (active) | –
C[C@H](CCC(=O)O)[C@H]1CC[C@H]2[C@@H]3[C@H](O)C[C@@H]4C[C@H](O)CC[C@]4(C)[C@H]3CC[C@]12C | inactive | – | -12.9
O=c1oc2c(C3OCCCO3)c(O)ccc2c2c1CNCC2 | inactive | – | 1.62
C=CC(=O)Nc1cc(N2CCN(CC)CC2)ccc1Nc1cc(N(C)C(=O)Nc2c(Cl)c(OC)cc(OC)c2Cl)ncn1 | inactive | – | -6.15
Clc1cccc(-c2ccc(-c3nnc(CCCc4ccc5cccnc5n4)o3)cc2)c1 | inactive | inactive | –
CC(=O)N[C@H]1CSSC[C@@H](C(N)=O)NC(=O)[C@H](C(C)C)NC(=O)[C@H](C)NC(=O)[C@H](Cc2cnc[nH]2)NC1=O | inactive | inactive | –
Cc1noc(-c2ccc(-c3ccc(C4(C(=O)O)CC4)cc3)cc2)c1NC(=O)O[C@H](C)c1ccccc1 | inactive | 35.5 µM (active) | –
CN(Cc1ccccc1)C(=O)c1ccc(S(=O)(=O)Nc2ccccc2)cc1 | inactive | – | –
Cc1cc(C)c(S(=O)(=O)N(CCc2cccc(Br)c2)Cc2ccc(-c3cccc(S(C)(=O)=O)c3)cc2)c(C)c1 | inactive | – | -5.91
CNc1nc(Nc2cnn([C@H]3CCN(C4COC4)C[C@@H]3F)c2Cl)ncc1C(F)(F)F | inactive | inactive | –
COC[C@@H](c1ccc(C(F)(F)F)cc1)N1CCN(C2(C)CCN(C(=O)c3c(C)ncnc3C)CC2)C[C@@H]1C | inactive | – | -12.7
CCOC(=O)N[C@@H]1CC[C@@H]2[C@@H](C1)C[C@H]1C(=O)O[C@H](C)[C@H]1[C@H]2/C=C/c1ccc(-c2cccc(F)c2)cn1 | inactive | 28.2 µM (active) | –
Cc1ccc(-c2ccc3ncc4c(c3n2)n(C2CCN(C(=O)[C@H](C)O)CC2)c(=O)n4C)cn1 | inactive | – | -95.8
Nc1ncnc2c1c(COc1cccc(Cl)c1)nn2C1CCOCC1 | inactive | inactive | –
COc1ccc(Cl)cc1-c1cc(=O)[nH]c(=S)n1CC(N)=O | inactive | – | 4.69
CCCCC[C@H](O)/C=C/[C@H]1[C@H](O)CC(=O)[C@@H]1CCCCCCC(=O)O | inactive | – | -2.28
CC(=NNC(=O)c1cccc(S(=O)(=O)N2CCOCC2)c1)c1cc(Cl)ccc1O | inactive | – | -7.45
CN(C)Cc1cccc(N=C(c2ccccc2)c2c(O)[nH]c3cc(C(N)=O)ccc23)c1 | inactive | – | –
N#CCC1(n2cc(-c3ncnc4[nH]ccc34)cn2)CN(C2CCN(C(=O)c3ccnc(C(F)(F)F)c3F)CC2)C1 | inactive | inactive | –
CO[C@H]1C[C@@H]2CC[C@@H](C)[C@@](O)(O2)C(=O)C(=O)N2CCCC[C@H]2C(=O)O[C@H]([C@H](C)C[C@@H]2CC[C@@H](OCCO)[C@H](OC)C2)CC(=O)[C@H](C)/C=C(/C)[C@@H](O)[C@@H](OC)C(=O)[C@H](C)C[C@H](C)/C=C\C=CC=C1C | inactive | – | –
CC#CC(=O)N1CCC[C@H]1c1nc(-c2ccc(C(=O)Nc3ccccn3)cc2)c2c(N)nccn12 | inactive | – | –
CCOCc1nc2c(N)nc3ccccc3c2n1CC(C)(C)O | inactive | – | -25

SMILES | Potency [1] | Potency [2] | activity change, negative = inhibition [2] [%]
COc1ccccc1C(=O)Nc1cc2c(cc1N1CCCCC1)n(C)c(=O)n2C | inactive | – | -21.1
CC(C)N(CCCNC(=O)Nc1ccc(C(C)(C)C)cc1)C[C@H]1O[C@@H](n2ccc3c(N)ncnc32)[C@H](O)[C@@H]1O | inactive | – | -9.11
Cc1c(-c2c(-c3ccc(F)o3)sc3ncnc(O[C@@H](Cc4ccccc4OCc4ccnn4CC(F)(F)F)C(=O)O)c23)ccc(OCCN2CCN(C)CC2)c1Cl | inactive | – | -7.93
CO[C@H]1/C=C/O[C@@]2(C)Oc3c(C)c(O)c4c(O)c(c5c(c4c3C2=O)=NC2(CCN(CC(C)C)CC2)N=5)NC(=O)/C(C)=C/C=C/[C@H](C)[C@H](O)[C@@H](C)[C@@H](O)[C@@H](C)[C@H](OC(C)=O)[C@@H]1C | inactive | inactive | –
COc1cccc(Nc2ncnn3ccc(CN4CC[C@@H](N)[C@H](O)C4)c23)c1 | inactive | inactive | –
CC1(C)O[C@@H]2C[C@H]3[C@@H]4CCC5=CC(=O)C=C[C@]5(C)[C@H]4[C@@H](O)C[C@]3(C)[C@]2(C(=O)CO)O1 | inactive | – | 4.23
COC(=O)C1=C(C)NC(c2ncc(F)cc2F)=N[C@@H]1c1ccc(F)cc1Cl | inactive | – | -19.4
Clc1ccc(-c2nc3sccn3c2/C=N/OCc2ccc(Cl)c(Cl)c2)cc1 | inactive | – | -8.8
COC1=C2C[C@H](C)C[C@H](OC)[C@H](O)[C@@H](C)/C=C(/C)[C@H](OC(N)=O)[C@@H](OC)/C=C\C=C(\C)C(=O)NC(=CC1=O)C2=O | inactive | inactive | –
Cc1cnc(NC(=O)c2cc(Oc3cnc(C(=O)N(C)C)nc3)c3cc(C)oc3c2)cn1 | inactive | – | -4.66
COc1ccc(Oc2cc(NCCC(F)(F)F)c3ncc(-c4ccc(C(=O)NC5CC5)c(C)c4)n3n2)c(F)c1F | inactive | – | -12.1
O=C(/C=C/c1ccc(CN(CCO)CCc2c[nH]c3ccccc23)cc1)NO | inactive | – | -7.55
Nc1nc(OC(c2ccc(-c3cccc(F)c3)cc2)C(F)(F)F)cc(-c2ccc(C[C@@H](N)C(=O)O)cc2)n1 (stereo not given in full) | inactive | inactive | –
CC1(C)OC2=C(C(=O)c3ccccc3C2=O)[C@H](NCc2ccccc2)[C@@H]1O | 10 µM (active) | 3.16 µM (active) | –
Nc1nc(F)nc2c1ncn2C1OC(COP(=O)(O)O)C(O)C1O (stereo not given) | inactive | – | -9.43
CCc1cccc2c3c([nH]c12)[C@@](CC)(CC(=O)O)OCC3 | inactive | – | -19.9
OC(c1ccc(-c2ccc(CN3CCN(Cc4ccncc4)CC3)cc2)c(F)c1)(C(F)(F)F)C(F)(F)F | inactive | inactive | –
COc1ccc2[nH]c(C(=O)N3CCC(CC(C)(C)O)CC3)cc2c1 | inactive | inactive | –
Cc1[nH]nc(C(F)(F)F)c1Cc1sc2c(c1C(=O)N1C[C@](C)(O)CO1)c(=O)n(C)c(=O)n2C(C)C | inactive | – | -25.9
CCCCCCCCCCCCC[N+](C)(C)Cc1ccccc1 | 20 µM (active) | 20 µM (active) | –
Cc1nc(-c2cccnc2)sc1C(=O)Nc1ccccc1-c1cn2c(CN3CCOCC3)csc2n1 | inactive | inactive | –
CC1Oc2cc(cnc2N)-c2c(nn(C)c2C#N)CN(C)C(=O)c2ccc(F)cc21 (stereo not given) | inactive | – | -19.3
COc1ccc(-c2oc3ncnc(N)c3c2-c2ccc(NC(=O)Nc3cc(C(F)(F)F)ccc3F)cc2)cc1 | inactive | – | 0.997
CC1c2cccc(O)c2C(O)=C2C(=O)C3(O)C(O)=C(C(N)=O)C(=O)C(N(C)C)C3C(O)C21 (stereo not given) | inactive | – | -15.9
C/C=C1\NC(=O)[C@H]2CSSCC/C=C\[C@H](CC(=O)N[C@H](C(C)C)C(=O)N2)OC(=O)[C@H](C(C)C)NC1=O | 6.31 µM (active) | 7.08 µM (active) | –
CO[C@H]1/C=C/O[C@@]2(C)Oc3c(C)c(O)c4c(O)c(c(/C=N/N5CCN(C)CC5)c(O)c4c3C2=O)NC(=O)/C(C)=C\C=C\[C@H](C)[C@H](O)[C@@H](C)[C@@H](O)[C@@H](C)[C@H](OC(C)=O)[C@@H]1C | inactive | – | -0.679
